Reference: PubChem BioAssay AID588343 (Broad Institute, 2011)
Out of some 1,200 compounds screened, about 650 (54%) were called active. Not shown: some 5% with an inconclusive outcome.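 The calls were made as follows: active = signal-lowering curve whose fitted half-maximal concentration is at or below ten times the top valid dose tested; inconclusive = flat curve with 30 to 70% inhibition, or poor fit; inactive = signal increase, flat within 30%, or potency beyond limit.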 So high a share suggests a set chosen from earlier hits. A selection follows. Measured potencies and affinities stand elsewhere.

Assay: EBV LMP1 TES2 canonical NF-kB signalling blockers – cell-based, HEK293, luciferase, cherry-pick, dose response (AID 588343)
Conditions: HEK293 LMP1 TES2 NF-kB luciferase reporter, 16 h; series mostly up to 35 µM

outcome, inactive:
Cc1cc(N)nc(=O)n1C1CC(O)C(CO)O1 (stereo unspecified)
O=C1CN(C(=O)c2ccc(F)c(S(=O)(=O)N3CCOCC3)c2)c2ccccc2N1
COc1ccc(C(=O)OCC(=O)c2c[nH]c3ccccc23)cc1OC
O=C(O)c1cc(=O)c2c(OCC(O)COc3cccc4oc(C(=O)O)cc(=O)c34)cccc2o1
Cc1ccc(NS(=O)(=O)c2ccc(NC(=O)C(C)Sc3ccc(Cl)cc3)cc2)c(C)c1 (stereo unspecified)
COc1ccc(CNC(=O)COC(=O)[C@@H]2CCCN2C(=O)c2cccs2)cc1
O=[N+]([O-])c1ccc(Cl)c(S(=O)(=O)NCC2CCCO2)c1 (stereo unspecified)
CSc1ccc2c(c1)C(N1CCN(C)CC1)Cc1ccccc1S2 (stereo unspecified)
O=C(c1ccc(C#CC2(O)CCCCC2)cc1)N1CCN(C(c2ccccc2)c2ccccc2)CC1
COCCNC(=O)NC12CC3(C)CC(C)(CC(C)(C3)C1)C2
COc1cc(CC(=O)N(c2ccccc2)c2nc(C)cs2)cc(OC)c1OC
Clc1ccc(-c2ccnc(Oc3ccc4ccccc4c3)n2)cc1
Cc1ccc(-c2cc(N)n3nc(-c4ccc(C)cc4)cc3n2)cc1
COC(=O)c1ccccc1NC(=O)CC(=O)Nc1ccccc1C(=O)OC
Cc1nc(SCC(=O)c2cccc([N+](=O)[O-])c2)n[nH]1
C[C@H](CO)N1C[C@H](C)[C@@H](CN(C)C(=O)NC2CCCCC2)Oc2c(NS(=O)(=O)c3cn(C)cn3)cccc2C1=O
NC1=NC(=O)NC1(c1ccccc1)c1ccccc1
COc1cc2nc(N3CCN(C(=O)C4CCCO4)CC3)nc(N)c2cc1OC (stereo unspecified)
C[C@H](NC(=O)N1CCn2c1nc1ccccc12)C(=O)NCC1CCCO1 (stereo partly specified)
CCOC(=O)OC(C)OC(=O)[C@@H]1N2C(=O)[C@@H](NC(=O)[C@H](N)c3ccccc3)[C@H]2SC1(C)C (stereo partly specified)
CSc1oc(-c2ccc(F)cc2)nc1S(=O)(=O)c1ccc(F)cc1
CC(NC(=O)CCOc1ccccc1)c1ccccc1 (stereo unspecified)
O=C(O)c1cn2c3c(ccc(Cl)c3c1=O)OCC2
Oc1cccc(/C=N/NC(=S)NCCN2CCOCC2)c1O
CN(C)CCC(c1ccccc1)c1ccccn1 (stereo unspecified)
COC(=O)CN(c1ccccc1F)S(=O)(=O)c1ccc(C)cc1
CC(=O)O[C@H]1CC[C@@]2(C)C(=CC[C@H]3[C@@H]4CC[C@H](C(C)=O)[C@@]4(C)CC[C@@H]32)C1
CN(C)/C=C/C(=O)c1ccc2noc(-c3ccccc3)c2c1
CCON1C(=O)C2(CCCCC2)C(=O)C12C=CCCC2 (stereo unspecified)
CCN(CC)c1ccc(NC(=O)c2cccc(F)c2)c(C)c1
CCOC(=O)CCSc1nc(N2CCOCC2)c2c(c1C#N)CC(C)(C)OC2
CSc1nc(C)nc2c1c(=O)n(C)c(=O)n2C
COCCn1c(SCc2ccc(C(=O)OC)o2)nnc1-c1c[nH]c2ccccc12
CCOc1ccc(NC(=O)CCc2nnc3ccc(N4CCC5(CC4)OCCO5)nn23)cc1
COc1ccc(C2CC(C(F)(F)F)n3ncc(C(=O)NCc4cccnc4)c3N2)cc1OC (stereo unspecified)
CCCCCC(=O)NC(=S)Nc1ccc(Br)cc1C
CC(CNC1CCCCC1)OC(=O)c1ccccc1 (stereo unspecified)
CCC(=O)NC(=S)Nc1ccccc1C(F)(F)F
CCN(C(=O)c1cccc(NC(=O)c2ccccc2)c1)C1CCCCC1
COc1ccc(C(=O)N(CN2CCCC2=O)c2cc(C)on2)cc1OC
O=C1OCC2=C1C(c1ccc3c(c1)OCO3)c1cc3c(cc1O2)OCO3 (stereo unspecified)
CNC1(C)[C@H]2CC[C@H](C2)C1(C)C (stereo partly specified)
Cc1ccc(NC(=O)/C=N/OCC(=O)NCc2ccccc2Cl)cc1
COCC(=O)N(C)c1nnc(-c2ccccn2)s1
Cc1cc(C)cc(C(=O)NCCC(=O)NCc2cc(=O)n(C)c(=O)n2C)c1
CCOCCCNC(=O)CN1C(=O)/C(=C\c2ccc(C)cc2)Sc2ccccc21
Cc1ccc(S(=O)(=O)N2CCC[C@H]2C(=O)Nc2ccccc2C)cc1
CCN(C(=O)c1cc(OC)c(OC)c(OC)c1)C1CCCCC1
C[C@]12CC[C@@H]3c4ccc(OS(=O)(=O)O)cc4CC[C@H]3[C@@H]1CCC2=O
O=c1c([N+](=O)[O-])cn(Cc2ccccc2)c(=O)n1Cc1ccccc1
C[C@@]12C(=O)N(Cc3ccccc3)CC(=O)N1[C@H](/C=C/c1ccccc1)[C@@H]1C(=O)N(c3ccccc3)C(=O)[C@@H]12
O=c1cc(-c2ccccc2)[nH]c2ccc(F)cc12
O=C(C1CC1)N1N=C(c2ccc(Br)cc2)CC1(O)C(F)(F)F (stereo unspecified)
COc1cc(OC)cc(-c2c(C#Cc3ccsc3)c3cc(-c4cc(OC)c(OC)c(OC)c4)ccc3n2C)c1
CCCc1nc(SCC(=O)NCc2ccco2)c2c(=O)n(C)c(=O)n(C)c2n1
Cc1cccn2c(=O)c(C=NCCO)c(NCc3ccco3)nc12
Cc1cccc(Nc2nc(Cl)ncc2F)c1C
COc1ccccc1C=NN=Cc1ccccc1O
COC(CNC(=O)c1ccc(N2CCC3(CC2)OCCO3)c([N+](=O)[O-])c1)OC
CC(=O)Nc1ccc(NC(=O)C(c2ccccc2)c2ccccc2)cc1
CCOC(=O)[C@H]1[C@H]2COc3ccc(OC)cc3[C@@H]2N2C(=O)CN(C)C(=O)[C@@]12C
COc1ccc(C2=NN(C(=O)CSC3=NN4CCCC(=O)N=C4S3)C(c3cccc(OC)c3OC)C2)cc1 (stereo unspecified)
CCOC(=O)Nc1ccc2c(c1)N(C(=O)CN(C)C)c1ccccc1CC2
Cn1c(=O)c2c(ncn2CC(=O)Nc2cc(S(=O)(=O)N3CCCCC3)ccc2O)n(C)c1=O
CCCN1C(=O)C2(SC(NC(C)=O)=NN2C(C)=O)c2cc(C)cc(C)c21 (stereo unspecified)
CCC(C)[C@H](NC(=O)NCc1cccnc1)C(=O)OC (stereo partly specified)
